# Results with a measured potency or affinity are listed apart. Unmarked numbers belong to inactive results.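 The calls were made as follows: active = falling luciferase signal whose fitted half-maximal concentration is at most twice the top tested dose; inconclusive = flat inhibition between 30 and 70% or a poor curve fit; inactive = the rest.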
# Assay: off-target signal loss in HeLa-CEM21 co-culture – HeLa F-luc CTL cells, cherry-picked, counter-screen for HIV-1 Env fusion inhibitor project, dose response (AID 652040);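 also: 0% = median of neutral control wells and -100% = doxycycline 40 µg/mL wells; more negative values mean stronger loss of luciferase signal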
# Conditions: HeLa-F-luc CTL cells with CEM21, firefly luciferase counterscreen; series mostly up to 35 µM; activity change, negative = inhibition: at the top concentration
row,Structure (SMILES),"activity change, negative = inhibition"
1,CCC(=NCc1ccc(F)cc1)c1c(O)n(C)c(=O)n(C)c1=O,-4.39%
2,CCC(=NCCc1c[nH]c2ccccc12)c1c(O)n(C)c(=O)n(C)c1=O,45.4%
3,Cn1nc(-c2ccc(OCC(=O)N3CCN(Cc4ccccc4)CC3)cc2)c2ccccc2c1=O,13.6%

# Source: PubChem BioAssay AID652040 (Broad Institute, 2013)
